Rows were chosen to be rich in hits. Some 3.3% of all compounds tested hit in one or more screens of this group.
IMPase inh = membrane-permeable compound that blocks inositol monophosphatase. 120,000 tested, under 10 active. inhibition (IP1 accumulation), % at 46.1 µM. CHO-M1 cells, IP1 accumulation, HTRF TR-FRET ratio. P97697; active = well fitted curve in the direction sought with a large enough effect in the signal ratio, not every such curve was filed as active; inconclusive = small, poorly fitted or top-dose-only effect, or a change in a side signal; inactive = no such curve, though single readings can be large or run the other way; the % refers to the signal ratio;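 note: cells stimulated with carbachol in lithium chloride buffer; plate controls were DMSO basal wells for no effect and reference inhibitor wells for full effect; higher means more IMPase inhibition seen as more IP1 and lower FRET ratio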
Target sequence (P97697 whole entry, looked up): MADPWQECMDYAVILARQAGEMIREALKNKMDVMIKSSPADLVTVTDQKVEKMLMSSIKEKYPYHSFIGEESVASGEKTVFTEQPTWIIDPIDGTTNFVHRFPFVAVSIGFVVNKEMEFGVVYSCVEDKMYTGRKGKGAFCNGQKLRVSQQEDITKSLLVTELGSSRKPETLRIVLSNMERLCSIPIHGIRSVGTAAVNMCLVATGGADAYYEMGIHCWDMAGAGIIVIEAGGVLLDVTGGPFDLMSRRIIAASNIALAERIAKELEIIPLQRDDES
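CHO-M1 cells (CHO stably expressing M1 receptor), compound up to 46 uM final, stimulated with carbachol (50 uM as added) in buffer with 50mM LiCl, pH 7.4, 30 min at 37C. Cytosolic IP1 read by TR-FRET; AC50 from Hill fits.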
HTT ATP protect = cytoprotection in Huntington HTT-Q103 PC12 cell model. AID 1471. PC12 HTT-Q103 induced, cytoprotection, ATP luminescence, 40 h. Potency, µM (titrated, usually from 56.4 µM), for the others: cytoprotection (ATP increase), most hits filed as activators. actives 0.14% (n = 230,000); note: potency is the fitted concentration of half-maximal effect; % of control where 0% means no effect; nearly all actives have a fitted effect of over 45% in size
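Readout: ATPlite luminescence (ATP level). Model: stable PC12, inducible Htt exon1 Q103-GFP. Inducer: tebufenozide, 100 nM final. Compounds: dose series. No G418 in medium.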
NPSR antagonist = antagonists of human neuropeptide S receptor cAMP signaling; actives 1% (n = 220,000); Potency, µM (highest dose often 38.3 µM), inactives show at the highest dose activity change, negative = inhibition, hits mostly inhibitors; Q6W5P4; CHO-NPSR cells, cAMP TR-FRET, antagonist mode; note: potency is the fitted concentration of half-maximal effect; % is set by controls: 0 for no effect and ±100 for the full control effect; nearly all actives have a fitted effect of over 50% in size
Target sequence (Q6W5P4 whole entry, looked up): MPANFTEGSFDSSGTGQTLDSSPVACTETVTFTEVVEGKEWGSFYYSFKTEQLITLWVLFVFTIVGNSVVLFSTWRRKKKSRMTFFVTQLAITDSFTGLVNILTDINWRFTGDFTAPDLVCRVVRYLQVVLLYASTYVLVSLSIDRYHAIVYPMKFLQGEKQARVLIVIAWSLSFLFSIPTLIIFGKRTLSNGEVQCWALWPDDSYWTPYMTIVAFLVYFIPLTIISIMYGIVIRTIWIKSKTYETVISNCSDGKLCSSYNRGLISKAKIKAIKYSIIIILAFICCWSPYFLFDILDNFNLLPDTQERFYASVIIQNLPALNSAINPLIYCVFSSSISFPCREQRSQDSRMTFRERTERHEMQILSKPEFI
PNC assembly inh = inhibitors of perinucleolar compartment assembly; activity change (PNC), negative = inhibition, % at 10 µM; actives 3.1% (n = 140,000); PC3M PTB-GFP, PNC prevalence imaging, 16 h; active compounds read low;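 active = readout at or below -70, meaning at least 70% loss of cells showing the perinucleolar compartment, a nuclear body marking cancer cells; inconclusive = readout between -30 and a set limit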;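 note: plate controls were DMSO wells for no effect and camptothecin positive control wells for full effect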
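Read-out is percentage of cells bearing a perinucleolar compartment, from automated 20x imaging of fixed, Hoechst-stained PC3M PTB-GFP cells. Cells were seeded 4 h, then exposed 16 h to compound (23 nl of library stock) in duplicate plates.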
HttQ103 aggreg = reduces HttQ103-GFP aggregates in PC12 cells; PC12 HttQ103-GFP aggregates, Acumen cytometry, 40 h; Potency, µM (doses to about 46.1 µM), for inactives: top-dose activity change, negative = inhibition, hits mostly inhibitors; actives 1.1% (n = 220,000); AID 1688; note: potency is the fitted concentration of half-maximal effect; % is set by controls: 0 for no effect and ±100 for the full control effect; nearly all actives have a fitted effect of over 60% in size
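Using laser scanning cytometry, GFP-positive aggregates were counted after lysis of PC12 cells induced with 100 nM tebufenozide to express HTT exon 1 Q103–GFP. Compounds were tested in titration.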
ALOX12 inhib = inhibitors of human 12-lipoxygenase (ALOX12); P18054; purified 12-hLO, xylenol orange hydroperoxide absorbance; Potency, µM (series often up to 57.1 µM), without a hit: at the highest dose activity change, negative = inhibition, usual class: inhibitors; actives 0.12% (n = 150,000); AID 1452; note: potency is the fitted concentration of half-maximal effect; % is set by controls: 0 for no effect and ±100 for the full control effect; nearly all actives have a fitted effect of over 55% in size
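Purified human 12hLO (150 nM final) was preincubated with compounds for 15 min at room temperature in 25 mM Hepes pH 7.0, 0.01% Triton X-100, then reacted with 40 uM arachidonic acid for 30 min. Hydroperoxide was detected with ferrous iron/xylenol orange.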
* marks the source's active call; other numbers are inactive results; ? = inconclusive; . = not tested or not shown; [ ] = another dose, or the depositor's remark. Unless noted, calls come from the whole dose curve; as a rule, active = well fitted curve in the direction sought with a large enough effect; inconclusive = small, poorly fitted or top-dose-only effect, or another doubt; inactive = no such curve, though single readings can be large; an effect the other way counts as inactive or inconclusive.

SMILES	IMPase inh	HTT ATP protect	NPSR antagonist	PNC assembly inh	HttQ103 aggreg	ALOX12 inhib
Cc1ccc(S(=O)(=O)N(C)C)cc1NC(=O)C1CCCCC1	.	11%[10 µM]	-2%	.	2%[9.22 µM]	.
CC(C)(C)OC(=O)NCCCCC1=CC2=CC(=O)C(C)(OC(=O)CCc3ccccc3)C(=O)C2=CO1 (stereo not drawn)	.	-4%	.	.	.	0%
C=CC1=C2C=C(C3CC3)N(CCCN(CC)CC)C=C2C(=O)C(C)(OC(=O)c2ccco2)C1=O (stereo not drawn)	.	-7%[10 µM]	.	.	.	3%[11.4 µM]
Cc1ccc(N2C(=O)CC(N3CCN(C)CC3)C2=O)cc1 (stereo not drawn)	7	14%[10 µM]	3%[46.1 µM]	-100*	6%	1%
Cc1ccc(NC(=O)Cn2cc(S(=O)(=O)N3CCN(c4ccccc4F)CC3)c3ccccc3c2=O)cc1F	-7	.	.	.	.	.
Cc1ccccc1OCc1nc(-c2ccc(NC(=O)c3ccc4c(c3)OCO4)cc2)no1	5	-57%	10µM*	?	11%	-10%
Cc1sc2ncnc(NCCc3ccc(S(N)(=O)=O)cc3)c2c1C	8	-11%	-16%[46.1 µM]	5	0.71µM*	2%
COC(=O)[C@@H]1C[C@@H]2CC[C@@H](O)C[C@@H]2N1Cc1ccc(N2CCOCC2)cc1	.	-42%	.	.	.	-4%
O=C(COc1nnnc2ccccc12)N1CCCc2ccccc21	14	13%[10 µM]	8%[46.1 µM]	47	4.5µM*	-2%
COc1ccc(-c2nc3cc(NC(=O)Cc4ccc(Cl)cc4)ccc3o2)cc1OC	-12	.	.	.	.	.
COc1cc(NS(=O)(=O)c2ccc(C)cc2)c2ncccc2c1	1	-11%[10 µM]	?	-100*	-27%	2%
O=C(NCc1cccnc1)c1cccc(C(F)(F)F)c1	7[1.84 µM]	-17%[0.074 µM]	-10%[46.1 µM]	-94*	-8%	8%
C=C(C)CN1C(=O)C(O)(CC(=O)c2ccc3c(c2)OCCO3)c2ccccc21 (stereo not drawn)	2	-12%[0.074 µM]	-2%[46.1 µM]	20	8%	-4%
CC(=O)OC[C@H]1O[C@@](COC(C)=O)(O[C@H]2O[C@H](COC(C)=O)[C@@H](OC(C)=O)[C@H](OC(C)=O)[C@H]2OC(C)=O)[C@@H](OC(C)=O)[C@@H]1OC(C)=O	.	9%	.	.	13%	.
Cc1ccc(C(=O)Nc2ccnc(-c3cccnc3)n2)cc1	.	1%[10 µM]	13%	.	-10%	.
COc1cc(N)c(Cl)cc1C(=O)CCC1CCN(CCNS(C)(=O)=O)CC1	-1	-27%	.	.	.	-5%
NC(=O)[C@H]1O[C@@H](O)[C@H](O)[C@@H](O)[C@@H]1O	.	20%	.	.	18%	.
CCc1nc(NC(C)C)c2oc3ccccc3c2n1	12	-27%	-6%[46.1 µM]	-94*	-14%	-4%
CCOC(=O)c1nnn(CC(=O)Nc2cc(F)ccc2F)c1C(=O)OCC	?	17%	-4%[46.1 µM]	47	8%	-1%
CC(C)C1=CC2=CC[C@@H]3[C@](C)(CCC[C@@]3(C)C(=O)O)[C@H]2CC1	.	25%	.	.	15%	.
CCCCCCCCSc1nnc(CSc2nc3nc(C)cc(C)n3n2)o1	10	-40%	-14%[46.1 µM]	23	22µM*	0%
Cc1ccc(S(=O)(=O)N2c3ccccc3OCC2c2ccccc2)cc1 (stereo not drawn)	2	-20%[10 µM]	-23%[46.1 µM]	-100*	-25%	-1%
Nc1nc(SCC(=O)NCc2ccccc2)n[nH]1	0	-1%[10 µM]	11%[7.67 µM]	19	-1%	0%
CCn1c(CNC(=O)c2ccccc2F)nnc1SCc1nc2ccccc2c(=O)[nH]1	.	-14%	-8%	.	19%	.
NNC(=O)c1ccc(CSc2cccc3cccnc23)cc1	.	31%[10 µM]	6%	.	-1%	.
SMILES	IMPase inh	HTT ATP protect	NPSR antagonist	PNC assembly inh	HttQ103 aggreg	ALOX12 inhib
COc1ccc(-n2c(SCc3ccc([N+](=O)[O-])cc3)nnc2-c2ccccc2)cc1	.	-5%[10 µM]	-29%	?	5%	5%
COc1ccc(CNc2ncncc2-c2cccc(NS(C)(=O)=O)c2)c(OC)c1	.	-44%	.	.	.	.
CCOC(=O)C[C@@H](C(=O)OCC)[C@@H]1CCCCC1=O	.	1%[10 µM]	.	.	.	.
Cc1cccc(N2CCN(CC(O)COCc3cccs3)CC2)c1C (stereo not drawn)	-9	16%[10 µM]	0%[46.1 µM]	-115*	6%	-4%
CC(C)N(Cc1nccn1C)C(=O)c1cc(COc2ccc3ncccc3c2)on1	.	-6%	-11%	.	20µM*	.
Clc1ccccc1-c1nnc2sc(-c3ccc4c(c3)OCO4)nn12	-3	24%[1.9 µM]	?	-20	-30%	-9%
O=C(CCCn1c2ccccc2c(=O)c2ccccc21)Nc1cccc(Cl)c1	-7	.	.	.	.	.
CCCCS/C(N)=N/N=C/c1cc(C)ccc1O	5	-3%	-10%[46.1 µM]	-106*	?	-21%
CCOC(=O)c1c(-c2ccc(C)cc2)csc1NC(=S)NC(=O)c1ccccc1	17[1.84 µM]	13%[10 µM]	-23%[46.1 µM]	4	-5%	?
CCCCCCCCCCCCCC[N+](C)(C)C	.	-107%	.	.	16µM*	.
CCc1ccc(OCC(=O)Nc2cc3oc4ccccc4c3cc2OC)c(Br)c1	7	.	.	.	.	.
C=CCOC(=O)C1=C(C)NC(SCC(N)=O)=C(C#N)C1c1ccc(C)cc1 (stereo not drawn)	.	12%[10 µM]	11%	.	3%[9.22 µM]	.
O=C(c1ccc(-c2ccc([N+](=O)[O-])cc2)o1)N1CCCCC1	.	-17%[10 µM]	-25%	?	-1%	-11%
O=C(c1cccc(F)c1)N1CCC[C@@]2(CCN(Cc3nccs3)C2)C1	.	?	.	.	.	3%
O=C(CCc1nc2ccccc2[nH]1)N1CCc2ccccc2C1	.	-11%	13%	-91*	11%	5%
CCCCCCc1cc2cc(-c3nnc(-c4ccccc4OC)o3)c(=O)oc2cc1O	-9	-15%	?	-13	?	-6%
CC(/C=C/c1ccccc1)=N\Nc1nc(-c2ccccc2)cs1	-1	-1%[10 µM]	-25%[46.1 µM]	-85*	-2%	-12%
CN(Cc1ccccc1)C(=C(Cl)Cl)/C(=C1/NCCN1C)[N+](=O)[O-]	.	-14%	8%	.	-4%	.
COc1cc(/C=N/NC(=S)N/N=C/c2cc(OC)c(OC)c(OC)c2)cc(OC)c1OC	.	-24%[10 µM]	13%	-109*	-10%	-15%
COc1cc(O)c(C(=O)O)c(O)c1	.	.	.	.	.	-2%
Cc1ccc(C(=O)Nc2ccccc2C(=O)O)cc1S(=O)(=O)N1CCCCCC1	0	.	.	.	.	.
Cn1c2c(c(=O)n(C)c1=O)C(CC(=O)Nc1ccccc1)C(=O)N2 (stereo not drawn)	-1	-7%[0.074 µM]	?	?	5µM*	0%
COc1ccc(Cn2c(-c3ccc(OC)cc3)nc3ccccc32)cc1	17	22%[10 µM]	-27%[46.1 µM]	-100*	?	-8%

Compound activity as filed in PubChem.
